Screens: PubChem BioAssay, several laboratories
Mcl1 Noxa PPI: disrupts binding of human Mcl-1 to Noxa peptide | Q07820 | TR-FRET Mcl-1/Noxa peptide binding, 2 h | inhibition, % at 21.7 µM | 1.5% of 220,000 active | AID 1022;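 active means compounds that cut the protein-peptide binding signal by more than 50% relative to plate controls in a single-dose test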;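 further: His-tagged Mcl-1 with rhodamine Noxa BH3 peptide and terbium anti-His antibody; 0% = Mcl-1 plus Noxa peptide wells and 100% = peptide-only wells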
14-3-3 Bad inh: disrupts binding of bovine 14-3-3 zeta to phospho-Bad peptide | P63103 | TR-FRET 14-3-3zeta/Dy647-pBad peptide displacement, 1 h | 0.71% of 220,000 active | inhibition, % at 21.7 µM | AID 781;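 active means inhibition above about 70%, limit read from the data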;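 further: 0% = full 14-3-3 plus peptide FRET controls and 100% = background without 14-3-3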
Pf gametocyte: P. falciparum stage V gametocyte viability inhibition; P. falciparum stage V gametocytes, ATP luminescence, 24 h; inhibition, % at 10.9 µM; 0.065% of 150,000 active;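 active means inhibition above the mean plus 3 SD of compounds within the control limits, set per campaign, cut at about 38% in these data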;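 further: 0% = DMSO wells and 100% = medium only without gametocytes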
Bim-Mcl-1: human Bim-Mcl-1 interaction inhibition; Bead-based flow cytometry, Bim peptide-Mcl-1 binding; 0.1% of 190,000 active; Q07820; inhibition, % at 10 µM; in the data active means inhibition above about 40%;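 further: 0% = no compound tracer wells and 100% = peptide blocker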
Mcl1 Bid PPI: disrupts binding of human Mcl-1 to Bid peptide. Q07820. TR-FRET Mcl-1/Bid-Dy647 peptide binding, 1536-well. inhibition, % at 21.7 µM. 0.97% of 220,000 active. AID 1021;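 active means compounds that cut the binding signal by more than half at the single screening dose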;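 further: His-tagged Mcl-1 with europium anti-His antibody binding Bid BH3 peptide; 0% = Mcl-1 plus peptide wells and 100% = peptide-only wells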
eIF4E 4G PPI: blocks eIF4E binding to eIF4G. 0.37% of 220,000 active. P63073+Q04637. inhibition, % at 21.7 µM. TR-FRET eIF4E-eIF4GI(517-606) binding, 2 h. AID 782;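 active means inhibition above about 30%, limit read from the data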;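 further: 0% = full FRET control wells and 100% = background wells lacking eIF4GI fragment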
* hit, by the source's call; i = inactive; . = no result given; [ ] = dose if it differs, or a comment. Shown are actives, neighbours in structure and some others; about 2.7% of the full set was active somewhere.

SMILES	Mcl1 Noxa PPI	14-3-3 Bad inh	Pf gametocyte	Bim-Mcl-1	Mcl1 Bid PPI	eIF4E 4G PPI
CCOc1ccc(-c2csc3ncn(-c4ccc(OC)cc4)c(=O)c23)cc1	5	0	8	-1	84*	0
CC(C)C1CC(CCNCc2ccc(N(C)C)cc2)(c2ccccc2)CCO1 (configuration not stated)	14	-2	-5	-7	-31	-2
Cc1c(NC(=O)C(C)OC(=O)c2c3c(nc4ccccc24)CCC3)c(=O)n(-c2ccccc2)n1C (configuration not stated)	54*	-5	-24	-5	-19	3
Clc1ccccc1OCCN1CCC(Cc2ccccc2)CC1	30	38	-3	-3	63*	0
Cc1ccc(-c2cc(C(=O)Nc3ccccn3)c3ccccc3n2)o1	82*	9	-17	-2	0	27
OCC(CO)(CO)NC(=S)Nc1cc(Cl)cc(Cl)c1	0	-1	13	.	-37	97*
CC(=O)c1ccc(S(=O)(=O)N2CCN(c3ccccc3F)CC2)cc1	-12	6	19	0	-21	1
C=CCNc1nc(-c2cc3ccccc3o2)cs1	19	12	.	0	55*	-2
CC(C)[C@H](NC(=O)c1ccccc1)C(=O)OCC(=O)N1CCN(C(=O)c2ccco2)CC1	-3	-9	.	0	-34	2
O=C(CN1CCCCC1)Nc1c2c(nc3ccccc13)N(c1ccccc1)CC2	-29	71*	0	1	-59	8
COc1ccc(CN(C)CC(=O)NC(C)c2ccccc2)c(OC)c1 (configuration not stated)	-24	13	18	3	56*	1
O=C(CCN1C(=O)S/C(=C\c2ccccc2)C1=O)Nc1ccc(S(=O)(=O)Nc2nccs2)cc1	82*	-5	.	-1	-84	-17
Cc1ccc(Cn2nc(C)c(NC(=O)CSc3nc4c(c(C(F)(F)F)n3)CCc3ccccc3-4)c2C)cc1	34	66	7	-3	74*	30*
Cc1nc(N[C@@H](Cc2ccccc2)C(=O)O)c2oc3ccccc3c2n1	5	-9	.	-2	-18	4
CC(=O)Oc1cc(OC(C)=O)c2c(=O)c(-c3ccc4c(c3)OCCCO4)c(C)oc2c1	7	-4	13	.	1	-2
Cc1ccc(Cl)cc1Nc1nc(-c2sc(NC(=O)c3ccccc3)nc2C)cs1	106*	83*[fluorescence artefact?]	.	-2	100*	15
O=C(/C=C/c1ccccc1)CC(=O)c1ccccc1O	10	-13	-12	-2	-5	1
COCCCN(C(=O)Nc1cccc(Cl)c1)C(C)c1ccccn1 (configuration not stated)	10	73*	15	-3	-8	2
COc1ccc(C(CC(=O)c2ccccc2)CC(=O)c2ccccc2)cc1	15	2	-3	.	5	0
O=C(NC1CCCC1)c1sc(=S)n2c1[nH]c(=O)c1ccccc12	38	15	10	0	3	8
COc1cccc(OC)c1C(=O)NC(=S)Nc1ccc2c(c1)OCCO2	16	-9	.	0	-38	-1
O=C(Nc1cccc(S(=O)(=O)N2CCOCC2)c1)c1cnccn1	17	-8	.	0	-50	1
COc1ccc(/C=c2\s/c(=C\C(=O)C(C)(C)C)[nH]c2=O)cc1O	58*	3	14	.	-58	2
Cc1ccc(NC(=O)CN2C(=O)N/C(=C\c3cccn3-c3cccc(C(=O)O)c3)C2=O)cc1	63*	69	.	0	-78	24
C/C(N)=C(/C#N)C(=O)CSc1nnc(Nc2c(C)cccc2C)s1	72*	4	.	-2	-14	21
SMILES	Mcl1 Noxa PPI	14-3-3 Bad inh	Pf gametocyte	Bim-Mcl-1	Mcl1 Bid PPI	eIF4E 4G PPI
CCn1c(-c2cc(-c3cc(C)ccc3C)nc3ccccc23)n[nH]c1=S	44	12	.	-2	43	3
O=C(NNC(=O)c1ccccc1Cl)c1cccs1	0	6	.	-3	-19	2
CCCc1nc2c(=O)[nH]c3ccccc3c2o1	12	-1	7	4	-5	4
CC(C)OCCCNC(=S)NNC(=O)c1ccc(Cl)c(Cl)c1	13	-14	.	-5	-61	0
CCNc1nc(NCC)nc(OCCNS(=O)(=O)c2ccccc2)n1	0	1	13	.	-6	-2
O=C(NCc1ccco1)/C(=C\C=C\c1ccccc1)NC(=O)c1ccccc1Br	11	2	1	3	5	0
Cc1cccc(N2N=C(C(=O)Nc3nc(C)cs3)CCC2=O)c1	3	-7	-5	0	-31	1
COc1cc(/C=C(\NC(C)=O)C(=O)O)cc(OC)c1OC	13	-6	-8	.	-1	-1
Cc1cc(C(=O)CSc2nc3ccccc3c(=O)n2C)c(C)n1Cc1ccc2c(c1)OCO2	-367	-33	-6	1	-34	i
C=CCn1c(O)c(C2=c3ccccc3=NC2=O)c2ccccc21	.	.	-16	.	.	.
CCNc1nc(NCC)nc(N/N=C/c2ccc(O)c(O)c2)n1	54*	-13	-16	2	-45	3
Cc1ccccc1NCC(=O)N/N=C/C(Br)=C/c1ccccc1	-3	-2	.	2	90*	-4
O=C(Nc1nnc(SCc2c(Cl)cccc2Cl)s1)c1ccc2ncsc2c1	-59	93*	.	-4	0	18
CCOc1ccccc1CN1CCN(S(=O)(=O)CC)CC1	20	94*	.	2	39	-4
COc1ccc2c(Cl)c(C(=O)N/N=C3\CCCC(=O)C3)sc2c1	-4	-10	-17	2	-86	-1
CCCC(C(=O)OCC)P(=O)(c1ccccc1)c1ccccc1 (configuration not stated)	-10	84*	-13	0	-20	3
CC1CCN(CC(=O)NCCc2ccc(F)cc2)CC1	28	41	-12	0	21	-1
COc1ccc(CCNC(=O)CCNC(=O)c2ccc(Br)cc2)cc1OC	-2	-2	-48	-4	-16	37*
COc1cc(/C=C2/NC(=O)N(Cc3ccccc3F)C2=O)cc(OC)c1O	57*	-2	.	51*	-46	4
O=C1C2CC=C(Cl)CC2C(=O)N1CCCCCCN1C(=O)C2CC=C(Cl)CC2C1=O (configuration not stated)	55*	11	.	1	-27	13
